Test results as given in publication PMC5540273 (PLoS ONE, 2017).

What was measured:
Conditions in all cases: concentration: 1 μM, replicates: in singlicate; n = 1
SGK3 = test system: SGK3
SGK = test system: SGK
SIK2 = test system: SIK2
SIK = test system: SIK
SLK = test system: SLK
SNARK = test system: T1, SNARK
T1 construct: gene NUAK2

SNRK = test system: SNRK
SRC = test system: SRC
SRMS = test system: SRMS
SRPK1 = test system: SRPK1
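Also: KINOMEscan kinase panel screen.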

SMILES	%Inh (SGK3)	%Inh (SGK)	%Inh (SIK2)	%Inh (SIK)	%Inh (SLK)	%Inh (SNARK)	%Inh (SNRK)	%Inh (SRC)	%Inh (SRMS)	%Inh (SRPK1)
COc1cccc(CNC(=O)NC2CCN(c3ccnc(Nc4ccc(F)cc4)n3)C2)c1 (stereo not shown) [GSK1379723]	0%	0%	14%	0%	15%	0%	0%	0%	0%	33%
CS(=O)(=O)CCNCc1nc(-c2ccc3ncnc(Nc4ccc(OCc5ccccc5)c(Cl)c4)c3c2)cs1.Cl [GW582764]	0%	11%	0%	6%	14%	0%	0%	0%	0%	10%
CC(=O)c1c(C)c2cnc(Nc3ccn(C)n3)nc2n(C2CCCC2)c1=O	26%	0%	0%	0%	34%	6%	0%	0%	0%	0%
CN1c2ccc(-c3ccc(C(N)=O)cc3)cc2-c2[nH]ncc2S1(=O)=O	0%	0%	10%	8%	2%	0%	0%	7%	4%	0%
Cn1cncc1-c1cc2c(Nc3ccc(OCc4ccccc4)cc3)ncnc2cn1 [GW281179]	0%	4%	0%	0%	19%	0%	0%	0%	0%	18%
Cc1ccc(NC(=O)Nc2ccc(Cl)cc2)cc1-c1ccc(C(=O)Nc2ccncc2)cc1 [GSK1398472]	13%	0%	11%	20%	12%	0%	0%	8%	0%	0%
CS(=O)(=O)Cc1ccc(Nc2nccc(-c3c(-c4cccc(NC(=O)C5CCCCC5)c4)nn4ncccc34)n2)cc1 [GSK350559]	0%	46%	0%	0%	53%	7%	16%	30%	3%	29%
COc1nccc(-c2c(-c3ccc(F)cc3)ncn2CCCN2CCOCC2)n1 [SB-282852]	0%	13%	0%	0%	30%	0%	0%	0%	0%	0%
Cc1cnc(N)c(/C=C/c2cncc(C(=O)NCCc3ccc(Cl)cc3Cl)c2)c1.Cl [GSK190937]	0%	0%	0%	0%	0%	0%	0%	0%	24%	24%
CNC(=O)c1ccc(C)c(-n2c(C)cc(OCc3ccc(F)cc3F)c(Br)c2=O)c1	0%	0%	0%	0%	0%	0%	0%	0%	0%	14%
COc1cc2ncnc(Nc3cccc(Br)c3)c2cc1OC.Cl [GI230329]	0%	22%	0%	0%	65%	3%	23%	20%	21%	34%
NS(=O)(=O)c1cccc(N/C=C2\C(=O)Nc3ccc(S(=O)(=O)Cc4c(Cl)cccc4Cl)cc32)c1 [GSK398099]	5%	0%	0%	0%	15%	0%	0%	0%	0%	19%
Cn1cnc2c(N)ncnc21 [SKF-97623]	0%	0%	27%	0%	0%	0%	0%	0%	0%	0%
CC[C@@H]1CO[C@H](C(=O)Nc2ccccc2)CN1c1cc(-c2ccc3c(N)n[nH]c3c2)nc(NC)n1 [GSK2376236]	9%	19%	0%	0%	16%	26%	5%	0%	0%	32%
O=c1cc(N2CCOCC2)nc2n(Cc3ccccc3F)ccn12 [GSK2297428]	4%	0%	0%	0%	28%	0%	0%	0%	0%	0%
CC(C)c1ccc(O)cc1Nc1ccnc2ccc(C(F)(F)F)cc12 [GW482059]	4%	7%	0%	0%	9%	3%	0%	14%	0%	35%
